p53 PUMA act: mutant p53 pathway re-activators, primary screen, cell-based, SW480, luciferase, single point, HTS. activation, % at 9.98 µM. 28,000 compounds, 1.5% hits. AID 624151, 2012. SW480 PUMA-promoter luciferase, p53 mutant reactivation; in the data active means activation above about 52%; inconclusive means no clear call, values can overlap the other calls
NOMO-1 viab: NOMO-1 AML cell viability reduction, primary screen, STK33 inhibitor project, CellTiter-Glo luminescence | NOMO-1 AML viability, 72 h | 37,000 compounds, 7.5% hits | inhibition, % (test concentration not listed); in the data active means inhibition above about 80%; inconclusive means no clear call, values can overlap the other calls
STK33 kin inh: STK33 kinase inhibitors, primary screen, biochemical, luminescence, ADP-Glo, MBP substrate; Serine/threonine-protein kinase 33 (Homo sapiens), Q9BYT3; inhibition, % at 12.5 µM; 27,000 compounds, 0.44% hits; in the data active means inhibition above about 20%; inconclusive means no clear call, values can overlap the other calls
Target sequence (Q9BYT3 whole entry, looked up): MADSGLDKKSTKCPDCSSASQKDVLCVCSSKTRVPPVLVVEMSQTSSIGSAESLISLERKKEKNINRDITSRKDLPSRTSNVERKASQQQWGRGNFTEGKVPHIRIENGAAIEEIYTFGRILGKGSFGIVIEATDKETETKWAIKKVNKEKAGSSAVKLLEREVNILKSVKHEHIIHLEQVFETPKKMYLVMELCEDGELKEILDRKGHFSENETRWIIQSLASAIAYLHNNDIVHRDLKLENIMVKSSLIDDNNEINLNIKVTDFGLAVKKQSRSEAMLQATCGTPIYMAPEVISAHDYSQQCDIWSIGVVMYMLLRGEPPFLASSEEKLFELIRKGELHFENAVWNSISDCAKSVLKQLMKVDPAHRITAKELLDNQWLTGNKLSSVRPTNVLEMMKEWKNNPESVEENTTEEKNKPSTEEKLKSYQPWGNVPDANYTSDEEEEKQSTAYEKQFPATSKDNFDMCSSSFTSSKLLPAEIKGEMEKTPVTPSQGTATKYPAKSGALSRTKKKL
MITF inh: inhibitors of MITF, primary screen, MITF inhibitor project, cell-based, luminescence; 37,000 compounds, 0.28% hits; inhibition, % (no concentration beside the values); TRPM1 promoter luciferase, 24 h; in the data active means inhibition above about 85%; inconclusive means no clear call, values can overlap the other calls; inactive means below about 68%;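 further: human melanocyte line stably carrying TRPM1 promoter luciferase reporter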
Of the large screens only hits and unclear results are named; the others gave an inactive call. This is one part of a sample in which hits are shown more often than they occur.

COc1ccc(NC(=O)Nc2ccc3c(c2)CC(=O)N([C@H](C)CO)C[C@H](C)[C@H](CN(C)S(=O)(=O)c2ccc(F)cc2)O3)cc1	NOMO-1 viab 126 (no result: p53 PUMA act, STK33 kin inh)
Cn1c(/C=C/C=C/N2CCCC2)nc2ccccc2c1=O	NOMO-1 viab 120.5 (no result: p53 PUMA act)
C[C@@H]1CN([C@@H](C)CO)C(=O)c2cc(NC(=O)Nc3ccc(F)cc3)ccc2O[C@@H]1CN(C)Cc1ccc2c(c1)OCO2	none (no result: STK33 kin inh)
Cc1noc(C)c1S(=O)(=O)Nc1ccc2c(c1)C(=O)N([C@H](C)CO)C[C@H](C)[C@@H](CN(C)C(=O)Nc1ccc(C(F)(F)F)cc1)OCCCC[C@@H](C)O2	NOMO-1 viab 115 (no result: p53 PUMA act)
C[C@H](CO)N1C[C@H](C)[C@@H](CN(C)Cc2ccc(Oc3ccccc3)cc2)Oc2ccc(NS(=O)(=O)c3ccc(F)cc3)cc2C1=O	none (no result: p53 PUMA act, STK33 kin inh)
O=C(O)[C@H]1O[C@@H](Oc2c(-c3ccc(O)cc3)oc3cc(O)cc(O)c3c2=O)[C@H](O)[C@@H](O)[C@@H]1O	none (no result: NOMO-1 viab, STK33 kin inh, MITF inh)
CCC(C)C(=O)OCC1(c2ccc(C)cc2OC(=O)C(C)C)CO1 (configuration not stated)	NOMO-1 viab 117.7
C=C1C(=O)O[C@H]2C1CCC(C)=C1C(=O)C=C(C)[C@@]12O (some centres not stated)	NOMO-1 viab 105.9
C=CCn1c(-c2ccccc2)nn(CCC#N)c1=S	none (no result: NOMO-1 viab, STK33 kin inh, MITF inh)
C[C@H](CO)N1C[C@H](C)[C@H](CN(C)C(=O)NC2CCCCC2)Oc2c(NC(=O)Nc3ccc(C(F)(F)F)cc3)cccc2C1=O	none (no result: STK33 kin inh)
C[C@@H]1CN([C@@H](C)CO)C(=O)c2cccc(NC(=O)Nc3ccc4c(c3)OCO4)c2O[C@@H]1CN(C)Cc1ccc(-c2ccccc2)cc1	NOMO-1 viab 116.0 (no result: p53 PUMA act, STK33 kin inh)
Cc1cccc(-c2noc(CN(C(=O)c3ccc([N+](=O)[O-])c(C)c3)C(C)C)n2)c1	NOMO-1 viab 132
COc1ccc(CN(C)C[C@H]2Oc3ccc(NC(=O)Nc4ccccc4)cc3C(=O)N([C@H](C)CO)C[C@H]2C)cc1	none (no result: p53 PUMA act, STK33 kin inh)
C=C1C(=O)O[C@@H]2[C@H]3C(=C)[C@@H](O[C@@H]4O[C@H](CO)[C@@H](O)[C@H](O)[C@H]4O)C[C@H]3C(=C)C[C@@H](O)[C@@H]12	none
CCC(=O)N1CCN(c2ccc(Cl)cc2NC(=O)COc2cc(C)cc(C)c2)CC1	none
Cc1ccc(S(=O)(=O)N(C)C[C@@H]2Oc3ccc(NC(=O)Nc4ccc(C(F)(F)F)cc4)cc3CC(=O)N([C@@H](C)CO)C[C@@H]2C)cc1	NOMO-1 viab 115 (no result: p53 PUMA act)
O=C(CCCN1C(=O)c2ccccc2C1=O)Nc1cc(Cl)cc(Cl)c1	none
O=C(O)COc1cccc(NC(=O)c2ccc(-c3ccccc3)cc2)c1	none
COc1cc(/C=C/C(=O)OC2C(COC(=O)c3cc(OC)c(OC)c(OC)c3)OC(OC3(CO)OC(CO)C(O)C3O)C(O)C2O)cc(OC)c1OC (configuration not stated)	none
C[C@H]1CN([C@@H](C)CO)C(=O)c2cc(NC(=O)Nc3cccc4ccccc34)ccc2O[C@H]1CN(C)Cc1ccc2c(c1)OCO2	NOMO-1 viab 97 (no result: p53 PUMA act)
C[C@H](CO)N1C[C@H](C)[C@H](CN(C)Cc2ccc(Cl)c(Cl)c2)Oc2ccc(NS(=O)(=O)c3ccc(Cl)cc3)cc2CC1=O	NOMO-1 viab 102 (no result: p53 PUMA act)
COc1ccc(NC(=O)CSc2ncnc3c2sc2nc(N4CCOCC4)c4c(c23)CC(C)(C)OC4)cc1	NOMO-1 viab 99.5
CS(=O)(=O)c1scc(-c2cccs2)c1C#N	none (no result: p53 PUMA act, STK33 kin inh)
O=C(COc1ccccc1Cl)Nc1ccc([N+](=O)[O-])cc1O	none
C[C@@H]1CCCCO[C@@H](CN(C)CC2CC2)[C@@H](C)CN([C@H](C)CO)C(=O)c2cc(NC(=O)Nc3ccc(C(F)(F)F)cc3)ccc2O1	NOMO-1 viab 119 (no result: p53 PUMA act)
CC1=C(C(=O)Nc2ccccc2)C(CC(C)C)n2nc(SCc3cccc(C)c3)nc2N1 (configuration not stated)	none (no result: NOMO-1 viab, STK33 kin inh, MITF inh)
CS(=O)(=O)N(CC(=O)Nc1ccc(Cl)cc1)c1cccc([N+](=O)[O-])c1	none
COC(=O)c1cc(OC)c(OC)cc1NC(=O)COc1ccccc1	none
O=C(O)C1CC=CCC1C(=O)Nc1ccc(S(=O)(=O)N2CCc3ccccc32)cc1 (configuration not stated)	none (no result: NOMO-1 viab, MITF inh)
C[C@H]1CN([C@@H](C)CO)C(=O)Cc2cc(NS(=O)(=O)c3cccs3)ccc2O[C@@H]1CN(C)Cc1ccc(-c2ccccc2)cc1	NOMO-1 viab 89 (no result: p53 PUMA act, STK33 kin inh)
C=C1C(=O)O[C@@H]2[C@H]3C(CO[C@@H]4O[C@H](CO)[C@@H](O)[C@H](O)[C@H]4O)=CC(=O)C3=C(C)CC[C@@H]12	none (no result: NOMO-1 viab, MITF inh)
CC(=O)OC[C@]12[C@H](OC(C)=O)[C@H](OC(C)=O)[C@@H]3[C@@H](OC(C)=O)[C@@]14O[C@@]3(C)COC(=O)c1cnccc1CC[C@H](C)C(=O)O[C@@]4(C)[C@@H](O)[C@H](O)[C@@H]2OC(C)=O	NOMO-1 viab 119 (no result: p53 PUMA act)
O=C(Oc1ccc(N(Cc2cccs2)C2=NS(=O)(=O)c3ccccc32)cc1)c1ccccc1	none (no result: p53 PUMA act, STK33 kin inh)
CCc1cccc(OCC(=O)Nc2cccc(-c3nnc(-c4ccccc4)o3)c2)c1	p53 PUMA act 98
C[C@@H]1CN([C@H](C)CO)C(=O)c2cccc(NS(=O)(=O)c3ccc(F)cc3)c2O[C@@H]1CN(C)Cc1ccc(C(=O)Nc2ccccc2N)cc1	NOMO-1 viab 127 (no result: p53 PUMA act, STK33 kin inh)
Cc1ccc(-c2nn(-c3ccc(C)cc3)c3c2cnc2c(F)cccc23)cc1	none (no result: NOMO-1 viab, STK33 kin inh, MITF inh)
C[C@@H]1CN([C@@H](C)CO)C(=O)Cc2cc(N(C)C)ccc2O[C@@H]1CN(C)Cc1ccccc1	NOMO-1 viab 122
COc1cccc(NC(=O)c2ccc(OC(=S)N3CCC(C)CC3)cc2)c1	none (no result: p53 PUMA act, STK33 kin inh)
C[C@@H]1CN([C@@H](C)CO)C(=O)Cc2cc(NC(=O)C3CCCCC3)ccc2O[C@@H]1CN(C)Cc1ccc(Cl)c(Cl)c1	NOMO-1 viab 123 (no result: p53 PUMA act)
C[C@H]1CN([C@@H](C)CO)C(=O)c2cccc(NS(C)(=O)=O)c2O[C@@H]1CN(C)Cc1ccc(C(=O)Nc2ccccc2N)cc1	none (no result: p53 PUMA act, STK33 kin inh)
C[C@H]1CN([C@@H](C)CO)C(=O)c2cccc(NC(=O)Nc3ccc4c(c3)OCO4)c2O[C@H]1CN(C)Cc1ccccc1	none (no result: STK33 kin inh)
O=c1cc(-c2ccccc2)n(-c2ccccc2)cn1	NOMO-1 viab 100.6 (no result: p53 PUMA act)
C[C@@H]1CN([C@H](C)CO)C(=O)c2cc(NC(=O)Nc3ccccc3)ccc2O[C@@H]1CN(C)Cc1ccc(Oc2ccccc2)cc1	none (no result: p53 PUMA act, STK33 kin inh)
O=C(COc1ccccc1Cl)NCc1ccco1	none
C[C@@H]1CN([C@H](C)CO)C(=O)Cc2cc(NC(=O)NC3CCCCC3)ccc2O[C@@H]1CN(C)Cc1ccncc1	none (no result: STK33 kin inh)
Cc1ccc(-c2cc(C(=O)Nc3sc(C)c(-c4ccccc4)c3C(N)=O)c3ccccc3n2)o1	p53 PUMA act 104.9
C=C1C(=O)O[C@@H]2CC=C(CCC(C)O)C(C)C[C@@H]12 (some centres not stated)	NOMO-1 viab 121.1
C[C@H]1CN([C@@H](C)CO)C(=O)Cc2cc(NC(=O)Nc3cccc4ccccc34)ccc2O[C@H]1CN(C)Cc1ccc(Cl)c(Cl)c1	NOMO-1 viab 88 (no result: p53 PUMA act)
Cc1ccn2cc(-c3cccc(NS(=O)(=O)c4cccc([N+](=O)[O-])c4)c3)nc2c1	p53 PUMA act 169.7
